# Results reported in PubChem BioAssay AID1159580 (chemical genetic matrix, 2015).
# Among all 5,500 compounds or so, about 2,000 (36%) were called active. Not shown: some 18% with an inconclusive outcome. Some of the results follow. A number with no mark means an inactive call. No stated cut-off is given here; in the data, active means normalized growth mostly below about 0.91 (no sharp cut-off); inconclusive means no clear call, values can overlap the other calls; inactive means mostly above about 0.92.
# Test: chemical genetic growth profiling, strain panel (AID 1159580);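 further: tested at 20 µM; growth read once vehicle control cultures reached saturation at 30 °C; 1 = growth at the plate median or of vehicle wells; lower values mean less growth of the strain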
# Conditions: growth OD
# [1] = S. cerevisiae deletion strains, locus YAL013W, strain DEP1, active compounds read low
# [2] = S. cerevisiae deletion strains, locus YBR229C, strain ROT2, active compounds read low
# [3] = S. cerevisiae deletion strains, locus YDL101C, strain DUN1, active compounds read low
# [4] = S. cerevisiae deletion strains, locus YDR150W, strain NUM1, active compounds read low
# [5] = S. cerevisiae deletion strains, locus YEL061C, strain CIN8, active compounds read low
# [6] = S. cerevisiae deletion strains, locus YGR078C, strain PAC10, active compounds read low
# [7] = S. cerevisiae deletion strains, locus YHR030C, strain SLT2, active compounds read low
# [8] = S. cerevisiae deletion strains, locus YHR087W, strain rtc3, active compounds read low
# [9] = S. cerevisiae deletion strains, locus YJR043C, strain POL32, active compounds read low
# [10] = S. cerevisiae deletion strains, locus YJR075W, strain HOC1, active compounds read low
# [11] = S. cerevisiae deletion strains, locus YLR039C, strain RIC1, active compounds read low
# [12] = S. cerevisiae deletion strains, locus YLR058C, strain SHM2 (second series), active compounds read low
# [13] = S. cerevisiae deletion strains, locus YLR085C, strain ARP6, active compounds read low
# [14] = S. cerevisiae deletion strains, locus YLR262C, strain YPT6, active compounds read low
# [15] = S. cerevisiae deletion strains, locus YML094W, strain GIM5, active compounds read low
# [16] = S. cerevisiae deletion strains, locus YMR219W, strain ESC1, active compounds read low
# [17] = S. cerevisiae deletion strains, locus YMR307W, strain GAS1, active compounds read low
# [18] = S. cerevisiae deletion strains, locus YNL128W, strain TEP1, active compounds read low
# [19] = S. cerevisiae deletion strains, locus YNL153C, strain GIM3, active compounds read low
# [20] = S. cerevisiae deletion strains, locus YNL298W, strain CLA4 (second series), active compounds read low
# [21] = S. cerevisiae deletion strains, locus YNL322C, strain KRE1, active compounds read low
# [22] = S. cerevisiae deletion strains, locus YNR030W, strain Alg12, active compounds read low
# [23] = S. cerevisiae deletion strains, locus YPL055C, strain LGE1, active compounds read low
# [24] = S. cerevisiae deletion strains, locus YPL241C, strain CIN2, active compounds read low
# [25] = S. cerevisiae deletion strains, locus YPR135W, strain CTF4, active compounds read low
smiles,measurement,setting,value
O=C(Nc1ccc(Cl)c(Cl)c1)c1ccccc1,normalized growth,[1],0.885 (active)
same,normalized growth,[2],0.892 (active)
same,normalized growth,[3],0.931
same,normalized growth,[4],0.889
same,normalized growth,[5],0.813 (active)
same,normalized growth,[6],0.84 (active)
same,normalized growth,[7],0.579 (active)
same,normalized growth,[8],0.846 (active)
same,normalized growth,[9],0.906 (active)
same,normalized growth,[10],0.771 (active)
same,normalized growth,[11],0.271 (active)
same,normalized growth,[12],0.876 (active)
same,normalized growth,[13],0.504 (active)
same,normalized growth,[14],0.318 (active)
same,normalized growth,[15],0.797 (active)
same,normalized growth,[16],0.895 (active)
same,normalized growth,[17],0.453 (active)
same,normalized growth,[18],0.933
same,normalized growth,[19],0.942
same,normalized growth,[20],0.747 (active)
same,normalized growth,[21],0.8 (active)
same,normalized growth,[22],0.761 (active)
same,normalized growth,[23],0.754 (active)
same,normalized growth,[24],0.754 (active)
same,normalized growth,[25],0.406 (active)
same,normalized growth,"S. cerevisiae strains, strain wild type, active compounds read low",0.908 (active)
S=C(NCc1cccnc1)Nc1ccccc1Cl,normalized growth,[1],0.987
same,normalized growth,[2],1
same,normalized growth,"S. cerevisiae deletion strains, locus YCL061C, strain MRC1, active compounds read low",0.988
same,normalized growth,[3],0.989
same,normalized growth,[4],0.953
same,normalized growth,[5],0.975
same,normalized growth,[6],0.989
same,normalized growth,"S. cerevisiae deletion strains, locus YGR229C, strain SMI1, active compounds read low",0.991
same,normalized growth,[7],0.538 (active)
same,normalized growth,[8],1.01
same,normalized growth,[9],0.984
same,normalized growth,[10],1.02
same,normalized growth,[11],0.939
same,normalized growth,[12],0.987
same,normalized growth,[13],0.584 (active)
same,normalized growth,[14],0.982
same,normalized growth,[15],0.953
same,normalized growth,[16],0.992
same,normalized growth,"S. cerevisiae deletion strains, locus YMR263W, strain SAP30, active compounds read low",0.968
same,normalized growth,[18],0.994
same,normalized growth,[19],0.98
same,normalized growth,[20],0.959
same,normalized growth,[21],1
same,normalized growth,[22],0.987
same,normalized growth,"S. cerevisiae deletion strains, locus YOL006C, strain TOP1, active compounds read low",1
same,normalized growth,[23],0.961
same,normalized growth,[24],0.97
same,normalized growth,[25],0.745
COc1ccc(C(=O)NCc2cccnc2)cc1C(=O)NCc1cccnc1,normalized growth,"S. cerevisiae deletion strains, locus YAL040C, strain CLN3, active compounds read low",0.994
same,normalized growth,"S. cerevisiae deletion strains, locus YCL061C, strain MRC1 (second series), active compounds read low",1.01
same,normalized growth,[4],1
same,normalized growth,"S. cerevisiae deletion strains, locus YDR363W, strain ESC2, active compounds read low",1
same,normalized growth,"S. cerevisiae deletion strains, locus YER002W, strain NOP16, active compounds read low",0.997
same,normalized growth,[10],1.02
same,normalized growth,[17],1.01
same,normalized growth,[18],1.01
same,normalized growth,[19],1.02
same,normalized growth,"S. cerevisiae deletion strains, locus YNL175C, strain NOP13, active compounds read low",1.02
same,normalized growth,"S. cerevisiae deletion strains, locus YNL197C, strain WHI3, active compounds read low",1.04
same,normalized growth,"S. cerevisiae deletion strains, locus YNL224C, strain SQS1, active compounds read low",1
same,normalized growth,"S. cerevisiae deletion strains, locus YOR083W, strain WHI5 (second series), active compounds read low",1.02
